Compounds with a hit are over-represented: about 1.1% of the library has one in this group of screens.
MOR-DOR inv ag: mu-delta opioid heterodimer inverse agonism | P35372+P41143 | inhibition, % at 9.3 µM | cell-based MOR-DOR heterodimer luminescence | AID 504357 | 340,000 tested, 0.21% active; in the data active = inhibition above about 22%, passing the limit was not always enough;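 note: 0% = cells with DMSO and 100% = wells without cells with DMSO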
Target sequence (P35372 whole entry, looked up): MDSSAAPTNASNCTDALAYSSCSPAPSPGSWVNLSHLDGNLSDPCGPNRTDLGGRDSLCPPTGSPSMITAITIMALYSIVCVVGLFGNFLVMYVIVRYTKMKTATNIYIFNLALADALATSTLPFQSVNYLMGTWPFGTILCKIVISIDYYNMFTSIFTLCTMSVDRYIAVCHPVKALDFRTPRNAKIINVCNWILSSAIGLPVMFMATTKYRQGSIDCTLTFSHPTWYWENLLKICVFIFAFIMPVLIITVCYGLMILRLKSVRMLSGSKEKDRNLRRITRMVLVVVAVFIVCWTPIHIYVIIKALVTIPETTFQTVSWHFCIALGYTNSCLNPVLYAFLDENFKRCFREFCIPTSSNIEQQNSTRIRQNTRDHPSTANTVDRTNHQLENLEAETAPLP
Target sequence (P41143 whole entry, looked up): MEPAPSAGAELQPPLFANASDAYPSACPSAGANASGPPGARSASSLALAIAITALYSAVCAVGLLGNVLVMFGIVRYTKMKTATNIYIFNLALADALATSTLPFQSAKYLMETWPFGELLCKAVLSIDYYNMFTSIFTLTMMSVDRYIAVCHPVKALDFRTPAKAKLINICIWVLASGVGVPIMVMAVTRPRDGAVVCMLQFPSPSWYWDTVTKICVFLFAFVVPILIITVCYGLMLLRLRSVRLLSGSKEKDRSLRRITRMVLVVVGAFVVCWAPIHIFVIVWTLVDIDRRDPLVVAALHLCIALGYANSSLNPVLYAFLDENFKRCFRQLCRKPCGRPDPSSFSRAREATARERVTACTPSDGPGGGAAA
HTR5A ag: HTR5A agonism, opioid heterodimer counter-screen; HTR5A agonist assay, luminescence, cell-based; activation, % at 9.3 µM; AID 504692; P47898; 340,000 tested, 0.61% active; in the data active = activation mostly above about 9.5%, no sharp cut-off; inactive = mostly below about 7.6%;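 note: 0% = cells with vehicle only and 100% = reference agonist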
OPRM1-OPRD1 ag: OPRM1-OPRD1 heterodimerization agonism. cells, luminescence. P35372+P41143. activation, % at 9.3 µM. 340,000 tested, 0.3% active;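 note: 0% = vehicle-treated cells and 100% = reference agonist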
HTR5A inv ag: inverse agonist of human HTR5A in OPRM1-OPRD1 counter-screen; HTR5A cell line, luminescence, inverse agonism; inhibition, % at 9.3 µM; 340,000 tested, 0.083% active; AID 504634; in the data active = inhibition mostly above about 23%, no sharp cut-off; inactive = mostly below about 18%;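 note: 0% = cells with DMSO and 100% = no-cell wells with DMSO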
MOR-DOR ag conf: confirmation of human OPRM1-OPRD1 heterodimerization agonists; cells, MOR-DOR heterodimerization, luminescence complementation; activation, % at 9.3 µM; AID 504904; shares compounds with OPRM1-OPRD1 ag; 830 tested, 45% active;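 note: 0% = vehicle-treated cells and 100% = reference agonist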
HTR5A ag ctr2: HTR5A agonism, opioid heterodimer counter-screen | shares compounds with OPRM1-OPRD1 ag | HTR5A agonist counterscreen, cell luminescence | activation, % at 9.3 µM | 830 tested, 8% active | AID 504905; in the data active = activation above about 17%;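 note: 0% = vehicle-treated cells and 100% = reference agonist response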
An asterisk follows results filed as active; i = inactive; . = no result shown. Cut-off read from the data, not from the text of the source, unless noted: active = activation above about 18%; inactive = the rest.

SMILES	MOR-DOR inv ag	HTR5A ag	OPRM1-OPRD1 ag	HTR5A inv ag	MOR-DOR ag conf	HTR5A ag ctr2
Cc1ccc2cc(C(c3nnnn3Cc3ccccc3)N3CCc4ccccc43)c(=O)[nH]c2c1 (stereo not given)	-108.0	-2.8	19.8*	-10.5	60.4*	-1.4
CC(C)C(=O)NC(C)C(c1cccs1)N1CCN(c2ccccc2)CC1 (stereo not given)	-176.8	7.0	30.0*	-29.1	28.8*	4.2
CCN(Cc1ccccc1)S(=O)(=O)c1ccc(C(=O)N(CCCN(C)C)c2nc3c(C)c(C)ccc3s2)cc1	-172.1	6.2	31.3*	-15.5	40.5*	0.8
CC(=O)Nc1ccc(S(=O)(=O)N2CCC(C(=O)NCCC(=O)Nc3nccs3)CC2)cc1	15.2	3.2	-2.8	-23.1	.	.
CCc1ccc(C(=O)c2cnc3ccc(OC)cc3c2N2CCN(CC)CC2)cc1	i	-2.6	110.6*	6.8	-1.4	-0.8
Cc1nc(NC(=O)c2ccc(Br)o2)ccc1Br	-7.8	10.7	1.9	-27.4	.	.
CC(C(=O)Nc1cc([N+](=O)[O-])ccc1Cl)N1CCN(c2ccc(O)cc2)CC1 (stereo not given)	-13.2	-0.4	2.6	-37.2	.	.
O=C(CSc1n[nH]c(-c2ccco2)n1)Nc1ccc(Br)cc1	17.4	-4.4	-3.0	16.1	.	.
CCOC(=O)C1(CCOc2ccccc2)CCN(Cc2ccc(O)cc2)CC1	-2.4	-8.0	0.5	27.3	.	.
COc1ccc(N(C(=O)CCl)C(C(=O)NC2CCCCC2)c2cccnc2)cc1 (stereo not given)	2.5	4.4	-0.4	-11.8	.	.
COCCCn1c(N)c(-c2nc3ccccc3n2C)c2nc3ccccc3nc21	i	-1.6	117.2*	5.2	142.5*	-1.2
Cc1c(CNC(=O)C2CC2)c(-n2cccc2)n(Cc2ccccc2)c1C	13.8	-1.4	-2.8	14.6	.	.
CC(=O)C1=C(O)C(=O)N(CCc2ccccc2)C1c1ccccc1[N+](=O)[O-] (stereo not given)	1.6	2.2	-0.3	-5.8	.	.
Cc1ccc(NC(=O)CSc2nc3c([nH]c4ccccc43)c(=O)n2C)cc1	-184.5	2.5	31.1*	-7.4	-3.7	0.9
COc1ccc(-c2sc3ccc(N4CCOCC4)cc3c2C#CCO)cc1	-26.0	3.4	4.5	5.5	.	.
COc1ccc(CCNC(=O)CC2SC(=NCc3ccccc3OC)NC2=O)cc1 (stereo not given)	7.6	1.0	-1.6	-2.4	.	.
CCn1c(SCC(=O)Nc2ccc(C)cc2)nnc1-c1ccc(O)cc1	13.9	-5.7	-2.8	5.8	.	.
COc1cc(Br)c(/C=C/c2ccc3cccc(O)c3n2)cc1OC	-8.1	-1.2	1.7	4.5	.	.
CCN(CC)c1ccc(/C=C2\C(=O)c3ccc(C(=O)O)cc3C2=O)cc1	-106.7	-7.8	21.1*	14.8	10.4	-6.0
Cc1cccc2cc(C(c3nnnn3Cc3ccccc3)N3CCN(C)CC3)c(=O)[nH]c12 (stereo not given)	-185.1	-0.2	34.8*	0.4	38.0*	1.7
O=C(Nc1cccc(NC(=O)c2cccc([N+](=O)[O-])c2)n1)c1cccc([N+](=O)[O-])c1	-116.2	-2.9	23.5*	11.1	18.2*	3.5
Cc1nnc(SCC(=O)Nc2cc(Cl)ccc2Cl)n1CC1CCCO1 (stereo not given)	10.6	-3.9	-1.7	11.4	.	.
COc1cc(/C=N/Nc2ccccc2[N+](=O)[O-])cc(OC)c1O	-18.7	3.3	4.0	-9.2	.	.
COc1cccc(-c2nc(NCc3ccco3)c3ccccc3n2)c1O	-128.1	7.5	25.6*	-12.1	9.6	23.8*
CCOc1cc(CN2CCN(c3cccc(C(F)(F)F)c3)CC2)ccc1OC	-15.1	5.8	2.6	-16.5	.	.
SMILES	MOR-DOR inv ag	HTR5A ag	OPRM1-OPRD1 ag	HTR5A inv ag	MOR-DOR ag conf	HTR5A ag ctr2
CN(C)C(CNC(=O)C1CCN(C(=O)/C=C/c2ccccc2)CC1)c1ccccc1 (stereo not given)	-164.7	-0.4	20.0*	14.5	17.7	1.6
Cc1nn(CC(=O)Nc2ccccc2C(F)(F)F)c(=O)c2cccn12	19.0	-3.1	-3.7	3.8	.	.
CC(C)Cn1nc(C(=O)NCc2ccccc2CN2CCCC2)c2ccccc2c1=O	i	2.9	162.9*	-7.5	3.5	0.8
CNC(=S)N1N=C(c2ccc(C)cc2)CC1c1ccc(Cl)cc1 (stereo not given)	-41.1	-3.8	8.2	11.1	.	.
O=C(c1ccco1)N1C(=O)c2cccc3cccc1c23	-4.6	3.3	1.0	-21.0	.	.
CSCCCNC(=O)c1ccc(OC2CCN(CCc3ccccc3)CC2)cc1	-109.7	0.0	21.8*	-12.5	32.3*	1.9
COc1ccc2cc(C3(C)NC(=O)N(CC(=O)NCC(F)(F)F)C3=O)ccc2c1 (stereo not given)	13.6	0.8	-2.9	-3.1	.	.
O=C1C=CC(=O)c2c(O)c(N3CCN(CCOCCO)CC3)c(Br)c(O)c21	-122.9	-2.2	25.2*	8.4	5.9	-4.2
CCN(CC)CCCN(C(=O)c1cccs1)c1nc(-c2ccc(OC)cc2)cs1	-266.3	3.3	51.3*	21.2	0.6	27.3*
Cn1nc(OCc2ccccc2)ccc1=O	13.8	-0.4	-2.4	-15.6	.	.
CCCCN(C)C(=O)C1CCCN(S(=O)(=O)c2ccc3c(c2)CC(C)N3C(=O)C2CC2)C1 (stereo not given)	16.8	-3.5	-3.4	13.0	.	.
O=C1CCN(Cc2ccccc2)CCN1[C@H](COc1ccccc1)Cc1ccccc1	-140.3	4.6	25.2*	6.9	25.0*	2.4
CC(C)n1ncc2c(C(=O)Nc3cccc(C#N)c3)cc(C3CC3)nc21	i	13.9	184.3*	-38.5	215.9*	5.2
CCCn1ncc(CN2CCC(n3nccc3NC(=O)CCc3ccccc3)CC2)c1C	i	-1.3	222.8*	4.0	13.1	5.1
CN(C)c1ccc(/C=N/NC(=O)c2ccc(NC(=O)c3ccccc3)cc2)cc1	-93.1	0.3	18.6*	11.6	34.0*	20.2*
COc1cccc(C(=O)/C=C/c2ccc(OCC#N)c(OC)c2)c1	15.8	-3.6	-3.0	-11.0	.	.
Cc1nc2c(O)c3c(c(O)c2nc1C)C1C=CC3CC1	-107.5	-1.4	22.0*	5.3	-4.3	0.0
Cc1cc(NC(=O)Cn2nc(C)c([N+](=O)[O-])c2C)no1	18.2	1.2	-3.6	8.6	.	.
CCOc1ccc2[nH]c3c(N4CCN(c5ccccn5)CC4)ncnc3c2c1	-200.2	0.5	35.1*	-11.3	18.9*	7.8
Oc1ccc(-c2csc(Nc3ncccn3)n2)cc1	-109.6	6.3	22.6*	-17.5	-2.4	-3.2
Cc1cc(C)c(NC(=O)Cn2nnc(C(=O)NCc3cccs3)c2N)c(C)c1	-122.6	0.3	22.2*	-41.5	0.0	-3.8
NC(N)=NC(=O)c1nc(Cl)c(N2CCCCCC2)nc1N	-389.4	-3.2	72.0*	11.3	94.7*	-2.2
O=C(Nc1cc(Sc2ccccn2)cc([N+](=O)[O-])c1)c1cccc(Cl)c1	-23.5	0.6	4.1	-1.9	.	.
CCSc1ccc2cc(OC)ccc2[n+]1CC	10.7	-5.3	-1.9	14.0	.	.
COC(=O)c1nccc2c1[nH]c1ccccc12	12.1	-1.6	-2.4	-4.8	.	.
